# HP1b chromo inh – HTS for Inhibitors of HP1-beta Chromodomain Interactions with Methylated Histone Tails. Chromobox protein homolog 1 (Homo sapiens), P83916. AlphaScreen HP1-beta / biotin-H3K9me3 peptide binding. Potency, µM (top dose mostly 114 µM), for inactives: at the highest dose activity change, negative = inhibition, actives largely listed as inhibitors. 390,000 tested, 0.56% active; note: nearly all actives have a fitted effect of over 70% in size
#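 HP1-beta protein (50 nM final) preincubated 30 min at room temperature with biotinylated H3(1-18)K9me3 peptide (50 nM) in PBS pH 7.4, 0.01% Tween-20, then compound added for 30 min. AlphaScreen streptavidin donor/nickel chelate acceptor beads (10 ug/mL final), 30 min dark, luminescence read.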
# G9a block – qHTS Assay for Inhibitors of Histone Lysine Methyltransferase G9a; Potency, µM (series often up to 102 µM), for inactives: at the top dose activity, negative = inhibition, hits mostly inhibitors; AID 504332, 2011; Histone-lysine N-methyltransferase EHMT2 (Homo sapiens), Q96KQ7; 350,000 tested, 8.8% active; G9a H3K9 monomethylation, AlphaScreen, 2 h; note: % is set by controls: 0 for no effect and ±100 for the full control effect; nearly all actives have a fitted effect of over 75% in size
#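 Using a bead-based AlphaScreen, monomethylated H3K9 product from 2 h room-temperature reactions (G9a 20 nM, peptide 500 nM, SAM 20 uM) was detected with 0.5 ug/mL rabbit anti-H3K9me1 antibody.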
# L3MBTL1 inh – qHTS Assay for the Inhibitors of L3MBTL1 | AlphaScreen L3MBTL1–H3K9me1 peptide binding | 230,000 tested, 0.66% active | Potency, µM (titrated, usually from 57.1 µM), inactives show at the highest dose activity, negative = inhibition, most hits filed as inhibitors; note: % is set by controls: 0 for no effect and ±100 for the full control effect; nearly all actives have a fitted effect of over 60% in size
#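 L3MBTL1 50 nM + b-AHA-H3(1-15)K9me1 75 nM, 30 min RT; compound added, 30 min RT; streptavidin donor/Ni-chelate acceptor beads 10 ug/mL each final, 30 min RT dark; AlphaScreen read.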
# BAZ2B block – qHTS Assay for Inhibitors of BAZ2B | Potency, µM (highest dose often 114 µM), for inactives: at the top dose activity change, negative = inhibition, hits mostly inhibitors | AID 504333, 2011 | 360,000 tested, 4.4% active | AlphaScreen BAZ2B-H3K14Ac peptide displacement; note: % is set by controls: 0 for no effect and ±100 for the full control effect; nearly all actives have a fitted effect of over 60% in size
#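 In this displacement format the biotinylated H3(5-23) peptide acetylated at Lys14 serves as ligand at 50 nM, with BAZ2B at 50 nM in PBS pH 7.4 containing 0.01% Tween-20. Donor and acceptor beads are 10 ug/mL final.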
# JMJD2A Tudor – qHTS Assay for Inhibitors of JMJD2A-Tudor Domain; Potency, µM (top dose mostly 114 µM), without a hit: top-dose activity change, negative = inhibition, usual class: inhibitors; 390,000 tested, 4.4% active; AlphaScreen JMJD2A-Tudor / H3K4me3 peptide binding; Lysine-specific demethylase 4A (Homo sapiens), O75164; note: % is set by controls: 0 for no effect and ±100 for the full control effect; nearly all actives have a fitted effect of over 50% in size
# Sfp PPTase inh – qHTS Assay for Inhibitors of Bacillus subtilis Sfp phosphopantetheinyl transferase (PPTase); 4'-phosphopantetheinyl transferase ffp (Bacillus subtilis), Q9F4F7; Biochemical Sfp PPTase activity, qHTS; Potency, µM, without a hit: largest response in the series, negative = inhibition, hits mostly inhibitors; 310,000 tested, 3.5% active;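 note: the enzyme is Sfp with the accession as filed and its product quenches rhodamine fluorescence; 0% = enzyme reaction without inhibitor and -100% = no enzyme wells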
#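 Reaction rates are the 30-min fluorescence difference (ex 525, em 598 nm) in wells containing 15 nM Sfp, 5 uM rhodamine-CoA and 12.5 uM BHQ-2-YbbR at pH 7.6 with 10 mM MgCl2.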
# Starred values were filed as active, the others as inactive; u = inconclusive; x = no result shown; [ ] = another dose, or the depositor's remark. An excerpt weighted towards active compounds, which were near 12% of everything screened. Calls come from the whole dose curve; as a rule, active = well fitted curve in the direction sought with a large enough effect; inconclusive = small, poorly fitted or top-dose-only effect, or another doubt; inactive = no such curve, though single readings can be large; an effect the other way counts as inactive or inconclusive. Potency is the fitted concentration of half-maximal effect.
SMILES,HP1b chromo inh,G9a block,L3MBTL1 inh,BAZ2B block,JMJD2A Tudor,Sfp PPTase inh
CC(C)c1cc(-c2nc(-c3ccc(Cl)cc3)no2)n[nH]1,25%,-5%[59 µM],x,-8%,-11%,x
COc1cccc(-c2cncnc2NC2CCNCC2)c1,x,4%[0.501 µM],x,x,x,17%
COc1ccc2[nH]c(C)c(CCNC(=S)Nc3ccccc3C)c2c1,u,50µM*,-16%,45µM*,89µM*,-2%
COc1ccc(OC)c(CCNc2nccn(-c3ccc(C)c(C)c3)c2=O)c1,u,16µM*,x,25µM*,56µM*,x
CN(Cc1ccc(F)cc1)C(=O)c1sccc1-c1ccccc1,54%,40µM*,x,u,27%,-9%
COc1ccc(CCNC(=O)CNS(=O)(=O)c2ccc(N(C)C)c([N+](=O)[O-])c2)cc1OC,34%,u,x,-22%,-16%,20%
Cc1c(C(=O)N(Cc2ccc(N(C)C)cc2)CC2CCCO2)oc2ccc(Br)cc12 (centres undefined),u,13µM*,x,10µM*,13µM*,x
OC(c1ccc2c(c1)OCO2)c1nccc2ccccc12 (centres undefined),54%,45µM*,1%,-24%,u,-8%
O=C1NN(c2ccccc2)C(=O)/C1=C\c1coc2ccc(O)cc2c1=O,-9%,14%[12.7 µM],x,-37%,-27%,79µM*
CC(=O)OC[C@H]1O[C@@H](O/N=C/C[C@@H]2C=C[C@H](OC(C)=O)[C@@H](COC(C)=O)O2)[C@H](OC(C)=O)[C@@H](OC(C)=O)[C@@H]1OC(C)=O,x,79µM*,-2%,-12%,x,0%
CN1CCN(Cc2ccc(OCc3ccccc3)cc2)CC1,34%,6%[59 µM],-4%,-30%,-22%,3%
COc1ccc2oc(C(=O)Nc3ccc(N4CCOCC4)cc3)c(C)c2c1,-15%,50µM*,u,50µM*,u,x
CCn1cc(C(=O)O)c(=O)c2cc(F)c(N3CCN(C(=S)NC(=O)c4ccccc4F)CC3)cc21,7%,u,x,u,u,-1%
COC(=O)c1ccc(OC(=O)CCS(=O)(=O)c2ccc(C)cc2)cc1,27%,35µM*,-1%,0%,-6%,x
CSc1ncccc1C(=O)OCC(=O)c1cc(C)n(CC2CCCO2)c1C (centres undefined),u,u,-14%,-29%,u,-2%
Cc1ccc(-n2[nH]c3c4c(ccc3c2=O)C(=O)c2ccccc2C4=O)cc1,-14%,2.8µM*,0%,-13%,-11%,10%
O=c1[nH][nH]cc1C=Nc1ccccc1O,50%,65%[12.7 µM],-28%,40µM*,-25%,12%
CC1CN(S(=O)(=O)c2cccc(C(=O)OCC(=O)Nc3ccc4c(c3)OCO4)c2)CC(C)O1 (centres undefined),-9%,50µM*,-1%,-32%,-22%,5%
CCCCC(=O)Nc1cc2nn(-c3ccc(OCC)cc3)nc2cc1C,26%,-2%[59 µM],x,0%,7%,x
CC(Oc1ccc(Br)cc1)C(=O)Nc1nc(-c2ccccn2)cs1 (centres undefined),-16%,20µM*,x,56µM*,79µM*,40µM*
Cc1ccc(CNCc2ccco2)cc1,-5%,22µM*,0%,56µM*,28µM*,-6%
CCOC(=O)CSc1nnc(-c2ccco2)n1-c1ccc(C)cc1,39%,-10%[12.7 µM],x,-11%,-9%[57.1 µM],-6%
COc1ccc2[nH]c3c4c(ccc3c2c1)C(=O)C=CC4=O,u,x,1%,40µM*,u,6.3µM*
CCOc1ccc(NC(=O)CC2C(=O)N(c3ccc(F)cc3)C(=O)N2CCc2sccc2C)cc1 (centres undefined),6%,11%[59 µM],x,-12%,-25%,x
Clc1ccc(C2NCCc3sccc32)cc1 (centres undefined),20%,2%,1%,-1%,-10%,-10%
SMILES,HP1b chromo inh,G9a block,L3MBTL1 inh,BAZ2B block,JMJD2A Tudor,Sfp PPTase inh
O=C(NCCCN1CCN(c2ccccc2F)CC1)c1cc2c(s1)-c1ccccc1OC2,32%,3%[59 µM],x,6%,-13%,x
COc1ccccc1OCCNC(=O)C(CCSC)NC(=O)c1ccccc1Cl (centres undefined),14%,1%[0.501 µM],-8%,-6%,-23%,x
CCCNC(=O)CN1CCN(c2ncc(NC(=O)c3ccc(Cl)cc3)cc2C(=O)O)CC1,-23%,u,x,50µM*,71µM*,x
CCN1CCN(c2ccc(N=Cc3ccccc3O)cc2)CC1,18%,50µM*,-3%,-32%,-6%,18%
O=C(CSc1nnc(COc2ccc(Cl)cc2)o1)Nc1ccc(N2CCOCC2)cc1,15%,32µM*,2%,4%,-6%,x
Cc1ccc(S(=O)(=O)N2CCN(c3ccnc(-c4cccs4)n3)CC2)cc1,20%,x,x,x,-30%,x
N[C@@H](C(=O)O)[C@@H](CC(=O)O)c1ccc(Cl)cc1,x,20%[59 µM],x,x,x,-4%
O=C1C=CC(=O)N1c1ccccn1,u,x,x,x,89µM*,x
O=C(C=Cc1ccco1)N1CCOCC1,9%[57 µM],x,x,x,-10%,x
CC(C)c1ccc(OCCCCN2CCCCC2)cc1,u,-12%,x,79µM*,0.79µM*,-29%
CN(CC(=O)Nc1cccc(F)c1)S(=O)(=O)c1ccc2c(c1)n(C)c(=O)c(=O)n2C,47%,10%[59 µM],x,3%,4%,x
CCN(CC)S(=O)(=O)c1ccc(C(=O)NCCCn2ccnc2)cc1,42%,12%,13%,0%,8%[57.1 µM],24%
S=c1nccc(-c2ccc3c(c2)CCO3)[nH]1,16%,40µM*,x,-12%,-20%,-24%
